B1: chr7:107760707:107760808:+|3pUTR|ENSG00000105879|unk|FALSE|unique (ssRNA)
RNA: GGGAGUUCUACAGUCCGACGAUCAAACAUGAAAUAUGUAGUAUGCAGAUAUCAUUUAUUAGAUAGUUUGUAGUGUAUACAUUUAGAACAUACUUCUUUUGACAAAGGGUGAUCUGAUUGCUAAUUUACCAUUUUAUUCUGUCACAACAGAGGAUUGAGCAUCA
B2: chr1:162523450:162523604:+|3pUTR|ENSG00000152332|msi1|FALSE|unique (ssRNA)
RNA: GGGAGUUCUACAGUCCGACGAUCAGACUAAGUUGUGCCAGAUGUAAAUCAACCCCUCUUUUAGUUUACUUUAGACUUUGUAUUAGCUCAUCUUUUUUGUAGUAAAUCUAUAGUUUUAAGGUUUCUCAAGAUGUGGCUCUACCUCAACAGAGGAUUGAGCAUCA
B3: chr3:62294290:62294391:+|3pUTR|ENSG00000144724|msi1|FALSE|unique (ssRNA)
RNA: GGGAGUUCUACAGUCCGACGAUCAACUAGUCCUCUAAAAAUUCCCUAUUACUCCUAUAGCAAUCUAAUAAAAACUACCUACAUAGUUACUGUUUUCUUUCCUUCUUUGCCAAAUGUUUUAUAAUAAAUCUCUUAAUUACAUACCAACAGAGGAUUGAGCAUCA
B4: chr17:77216858:77216994:+|3pUTR|ENSG00000129657|unk|FALSE|bound_elsewhere (ssRNA)
RNA: GGGAGUUCUACAGUCCGACGAUCUGUUUCUACCUUUAGUACCUUGCCACUCUUUUAAAACGCUGCUGUCAUUUCCCAUUUCUUAGUACUAAUGAUUCUUUGAUUCUCCCUCUAUUAUGUCUUAAUUCACUUUCCUUCCUAAAUCAACAGAGGAUUGAGCAUCA
B5: chr7:107760707:107760808:+|3pUTR|ENSG00000105879|unk|total|mutant (ssRNA)
RNA: B1 RNA with U38C, A39C, U59C, A60C, U63C, A64C, U70C, A71C, U83C, A84C
B6: chr3:62294290:62294391:+|3pUTR|ENSG00000144724|msi1|total|mutant (ssRNA)
RNA: B3 RNA with U27C, A28C, U57C, A58C, U83C, A84C
B7: chr1:162523450:162523604:+|3pUTR|ENSG00000152332|msi1|total|mutant (ssRNA)
RNA: B2 RNA with U61C, A62C, U71C, A72C, U83C, A84C, U99C, A100C, U110C, A111C
B8: chr1:965281:965395:+|3pUTR|ENSG00000187961|unk|total|mutant (ssRNA)
RNA: GGGAGUUCUACAGUCCGACGAUCCCAUCCGUUCACGUCUCUGCAUCCAUUCCUUCAUGUCUUUAUUCCGUUGUUUAUUUAUUCCGUUAUUUAUCUUAUUUAUUGAGGGGUGAGGAGUGCCACGGCUGCCCGUUUACACCUUUACAACAGAGGAUUGAGCAUCA
B9: chr11:130144177:130144243:+|3pUTR|ENSG00000084234|msi1_unk|total|mutant (ssRNA)
RNA: GGGAGUUCUACAGUCCGACGAUCAUGAGGGUGUCCGCUGCUGCUUUCCUUCGGAAUCCAGUGCUUCCACAGAGAUCCGCCUGCCGCUUAUAUUUGACAUUCUUCACUGUCUGUUGUUUACCUACCGCCGCUUUUUACCGUUCACAACAGAGGAUUGAGCAUCA
B10: chr1:965281:965395:+|3pUTR|ENSG00000187961|unk|FALSE|unique (ssRNA)
RNA: B8 RNA with C67U, C68A, C83U, C84A
B11: chr10:119167843:119167906:-|3pUTR|ENSG00000165672|msi1_unk|FALSE|overlapping (ssRNA)
RNA: GGGAGUUCUACAGUCCGACGAUCUGCAUGAUCCCUCAUCCCUGAAAUUGAGUUUAUGUAGUCAUUUUACUUAUUUUAUUCAUUAGCUAACUUUGUCUAUGUAUAUUUCUAGAUAUUGAUUAGUGUAAUCGAUUAUAAAGGAUACAACAGAGGAUUGAGCAUCA
B12: chr1:229660051:229660152:+|3pUTR|ENSG00000135763|msi1|FALSE|bound_elsewhere (ssRNA)
RNA: GGGAGUUCUACAGUCCGACGAUCCUCAUUCAUAGUCUCAGUUACCCAGAUAACCUCGGUUGUCACCUUGGAGUAUCUUGUUGUAGUCCCUUUACUAUGUGUAUGUAUAUAGAUGUGCAUAUAAAUAUAUAUAGUAGCUAAAUUCAACAGAGGAUUGAGCAUCA
B13: chr12:2800410:2800520:+|CDS|ENSG00000004478|unk|total|mutant (ssRNA)
RNA: GGGAGUUCUACAGUCCGACGAUCAAAUACAAGCAAGCUUUACUACAGUAUAAGAAGAUCGUGUCUUGGCUGGAAUAUGAGUCCCGUUUUUCCAAUGAGGAAGCACAGAAAGCACAGGCCCUUCGACUGGCCUCUCACCUCAACCAACAGAGGAUUGAGCAUCA
B14: chr11:46743636:46743700:-|3pUTR|ENSG00000175216|msi1_unk|total|mutant (ssRNA)
RNA: GGGAGUUCUACAGUCCGACGAUCUUGUAAAAUUGUCCUAAUCUUUCCCCGCUUUUUAACCGUUAAUAUCCGAAACUCUUUAACCGUUUUCCUUUCAGUUUGUGAGCUCUUCUCUGUCGCCCUGAAGGGUCACUGUAUUCUGUACAACAGAGGAUUGAGCAUCA

Where a chain is given by its changes, count along the chain named. Whole data set: some 5,800 sequences, median “enrichment r” near 0.54, cut for the highest 2% near 16. The full list was thinned out, with the highest values kept by preference.

The values below come from paper PMC12136788.

MSI1 full-length, sequence (Q61474 whole entry): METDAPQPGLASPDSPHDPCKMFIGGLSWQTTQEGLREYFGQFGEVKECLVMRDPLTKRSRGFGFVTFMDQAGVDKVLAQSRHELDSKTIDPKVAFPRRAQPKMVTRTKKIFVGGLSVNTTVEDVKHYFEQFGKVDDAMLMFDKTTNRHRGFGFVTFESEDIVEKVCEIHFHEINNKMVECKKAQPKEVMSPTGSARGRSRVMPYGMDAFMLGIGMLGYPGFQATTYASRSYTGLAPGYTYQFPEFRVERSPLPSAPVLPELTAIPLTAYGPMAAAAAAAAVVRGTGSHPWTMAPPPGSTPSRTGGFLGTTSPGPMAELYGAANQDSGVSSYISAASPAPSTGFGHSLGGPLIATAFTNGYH

The assay addresses MSI1 full-length (mouse, UniProt Q61474 1-362). Nature of the assay: nsRBNS (natural sequence RNA bind-n-seq); RBNS binding buffer (assumed for nsRBNS): 25 mM Tris pH 7.5, 150 mM KCl, 3 mM MgCl2, 0.01% Triton X-100, 500 ug/ml BSA, 20 U/ml SUPERase-In, 4 C; UNK is unkempt and MSI1 is Musashi-1; names of the RNAs are library labels; protein concentration not given here; high values mean tight binding.
B1 displayed a binding signal of 56.7 enrichment R.
B2 returned a binding signal of 19.3 enrichment R.
B3: the binding signal came to 32 enrichment R.
For the molecule B4, the binding signal was found to be 6.66 enrichment R.
As to B5, the binding signal was found to be 0.319 enrichment R.
Next, B6: 8.49 enrichment R; B7: 0.276 enrichment R; B8: 8.96 enrichment R.
B9 gave a binding signal of 0.557 enrichment R.
Next, B10: 64.6 enrichment R; B11: 1.93 enrichment R.
The same measure for B12: 3.57 enrichment R.
The same measure for B13: 0.381 enrichment R; for B14: 0.866 enrichment R.
